FMDV FLuc = FMDV antiviral activity by firefly signal. FMDV antiviral cell assay, firefly luciferase signal. Potency, µM (doses to about 57.5 µM), for the others: at the highest dose activity change, negative = inhibition, hits mostly inhibitors. actives 0.23% (n = 120,000); also: nearly all actives have a fitted effect of over 60% in size
FMDV RLuc = antivirals against foot and mouth disease virus replicon; FMDV replicon cells, Renilla luciferase signal; Potency, µM (doses to about 57.5 µM), for the others: top-dose activity change, negative = inhibition, actives largely listed as inhibitors; actives 0.32% (n = 120,000); also: nearly all actives have a fitted effect of over 55% in size
* marks the source's active call; other numbers are inactive results; ? = inconclusive; ! = not active in a repeat; [ ] = dose if it differs, or a comment. In the library only some 0.45% were active in any assay of this set; here they are far more common. Calls follow the shape of the full dose curve. % is scaled to controls: 0 for no effect and ±100 for the full control effect; potency is read from the fitted curve at half-maximal effect.

SMILES	FMDV FLuc	FMDV RLuc
O=C(Nc1cccc(C(F)(F)F)c1)C(=Cc1cccc(Oc2ccccc2)c1)C(=O)Nc1cccc(C(F)(F)F)c1	4.5µM*	4µM*
Cc1ccc(-n2ncc3c(NC4CCCCCC4)ncnc32)cc1Cl	107%	-1%
Cc1ccc(OCC(=O)Nc2nnc(SCc3cc(=O)c4ccccc4[nH]3)s2)cc1	-1%	-8%
C[C@H]1O[C@@H](O[C@H]2CC[C@]3(C=O)[C@H]4CC[C@]5(C)[C@H](C6=CC(=O)OC6)CC[C@]5(O)[C@@H]4CC[C@]3(O)C2)C[C@H](O)[C@@H]1O	?	0.25µM*
Cc1nc2nc(SCC(=O)NC(C)(C)C)nn2c(C)c1Cc1cccc(Cl)c1	-3%	13%
Cc1ccc(C)c(-c2csc(-c3cc4ccc(O)cc4oc3=O)n2)c1	-13%	-17%
O=C(O)c1ccc(/C=C/c2nc3cc(Cl)ccc3o2)cc1	67%	4%
CCC(C)c1ccc(-c2csc(NC(=O)c3cnc4c(c3)c(=O)n(C)c(=O)n4C)n2)cc1 (stereo not drawn)	119%	-8%
Cc1cc(C[n+]2ccccc2)c(C)cc1C[n+]1ccccc1	6%	-4%
COc1ccc(-c2nc(SCc3cc(=O)c4cccc(Cl)c4[nH]3)n[nH]2)cc1	?	11µM*
Cc1ccc(N2C(=O)CSC23C(=O)N(CC(=O)Nc2ccc(C(C)C)cc2)c2ccccc23)cc1C (stereo not drawn)	?	-27%
CCOc1ccc(C=O)c2ccccc12	10µM*	4.5µM*
O=C(NC1CC1)C(Sc1cc(Cl)ccc1Cl)c1ccccc1 (stereo not drawn)	-3%	-2%[1.06 µM]
CCOC(=O)C1CCN(C(=O)COC(=O)c2cc3c(C)cc(C)cc3[nH]2)CC1	10%	-4%
Cc1ccccc1NC(=O)c1sc2nc3c(cc2c1N)CN(Cc1ccccc1)CC3	4%	?
COC(=O)C(CCSC)NC(=O)c1cc2c(n(-c3ccc(OC)cc3)c1=O)CC(C)(C)CC2=O (stereo not drawn)	-16%	6%
Cc1nnc(NC(=O)c2csc(NC(C)C)n2)s1	225%	35%
O=C(c1ccccc1Br)N(Cc1ccco1)C1CCS(=O)(=O)C1 (stereo not drawn)	-13%	6%
CCCCc1ccc(NC(=O)c2ccc3c(c2)CCN3S(=O)(=O)CC)cc1	8.9µM*	25µM*
Cc1cc(C)c(NC(=O)Cn2nnc(C(=O)NCc3cccs3)c2N)c(C)c1	35µM*	-3%
Cc1ccccc1-n1nc(CO)c(C(=O)NCC(c2ccccc2)c2ccccc2)n1	?	8.9µM*
Cc1cc(C)cc(OC(C)C(=O)Nc2nonc2-c2ccc(Br)cc2)c1 (stereo not drawn)	-5%	-14%
CCc1ccccc1Nc1nc(-c2c(C)nc3sccn23)cs1	-25%	?
Cc1ccc2nc(C)c(C(=O)N3CCN(Cc4ccccc4C)CC3)cc2c1	16µM*	16µM*
COc1ccc(CNC(=O)c2nccnc2N)cc1	28%	-19%
SMILES	FMDV FLuc	FMDV RLuc
CC(C)Sc1nc2c(c(=O)n(C)c(=O)n2C)n1Cc1ccccc1Cl	3%	-8%
COc1ccc2c(c1)c(C(C)=O)c(C)n2CCc1ccccc1	?	11µM*
O=C(NCc1cccs1)c1nn(-c2ccccc2Cl)nc1CO	?	21%
CN(C)C(=O)C(OC(=O)c1cc(-c2cccs2)nc2ccccc12)c1ccccc1 (stereo not drawn)	2%	4%
COc1ccc(C(=O)Nc2ccc3oc(-c4ccncc4)nc3c2)cc1OC	0%	-5%
Cc1ccc(NC(=O)CN2CCc3sccc3C2c2cccs2)cc1S(=O)(=O)N(C)C (stereo not drawn)	?	4%
Cc1ccc(C)c(N2CCN(C(=O)C3CCN(c4nnc(-n5c(C)ccc5C)s4)CC3)CC2)c1	?	11µM*
Cc1cc(C)c2oc(C(=O)N3CCN(c4cccc(Cl)c4)CC3)cc(=O)c2c1	126%	92%
O=C(CSc1ccc2ccccc2n1)Nc1ccc2c(c1)CCC2	59%	-1%
Cn1c(=O)c2c(ncn2CC(=O)NC23CC4CC(CC(C4)C2)C3)n(C)c1=O	13%	1%
COc1cc(CN(C(=O)c2ccc(OC(C)C)cc2)c2ccccn2)cc(OC)c1OC	?	10µM*
CCc1ccccc1NC(=O)c1ccc(Cn2nc(N3CCN(c4ccccc4)CC3)ccc2=O)o1	?	32µM*
Cn1nc(CC(=O)Nc2ccc(Cl)cc2Cl)c2ccccc2c1=O	?	3.2µM*
Cc1ccc(Cl)cc1-n1ncc2c(N3CCN(Cc4ccccc4)CC3)ncnc21	22µM*	35µM*
CC(Oc1ccc(F)cc1)C(=O)Nc1nc(-c2ccc(F)cc2)ns1 (stereo not drawn)	22µM*	22µM*
C=C(C)COc1ccc2c(C)c(CC(=O)NCCc3ccc(S(N)(=O)=O)cc3)c(=O)oc2c1	4µM*	3.5µM*
CC(C)NC(=O)CN(C)CC(O)COc1ccc(Cl)cc1Cl (stereo not drawn)	-32%	?
CCn1c(=O)n(CC)c2cc(N3CCCC3)c(NC(=O)Nc3cc(OC)c(OC)c(OC)c3)cc21	26%	126%
CCCCOc1ccc(C(=O)NCCS(=O)(=O)N2CCN(c3ccc(F)cc3)CC2)cc1	-16%	-12%
O=C(Nc1nc(C23CC4CC(CC(C4)C2)C3)cs1)c1ccncc1	14µM*	8.9µM*
COc1cccc(C(=O)OCc2nc(N)c3ccccc3n2)c1O	0%	10%
O=C(Nc1ccc(SCc2cccnc2)cc1)c1ccc2c(c1)OCCCO2	?	18µM*
CCN(CC)C(=S)Sc1ccc([N+](=O)[O-])cc1	2µM*	-5%
CSc1ccc(NC(=O)c2ccc3c(c2)NC(=O)CCS3)cc1	?	10µM*
Cc1cccc(Cn2c(NCCN3CCOCC3)nc3c2c(=O)n(C)c(=O)n3C)c1	15%	4%
SMILES	FMDV FLuc	FMDV RLuc
COc1cccc(Nc2nc3ccccc3nc2NS(=O)(=O)c2cccc(Cl)c2)c1	?	32%
Cc1nc(C)c(-c2ccc(SCC(=O)Nc3ccc(Br)cc3)nn2)s1	?	2.8µM*
CCOc1ccc(C(=O)Nc2ccc3c(c2)N(C(C)=O)CCC3)cc1OCC	?	4%
Cc1ccc(OCC(O)Cn2c(N)nc3c2c(=O)n(C)c(=O)n3C)cc1 (stereo not drawn)	3%	-14%
Cc1ccc(Cl)cc1-n1ncc2c(NC3CCCCCC3)ncnc21	?	25µM*!
COc1ccc2c(C)c(CCC(=O)NCCc3ccc(OC)c(OC)c3)c(=O)oc2c1	-1%	-6%
O=C1C(=C(c2ccccc2)c2ccccc2)C(Cl)C(Cl)(Cl)c2ccccc21 (stereo not drawn)	?	11µM*
CCOC(=O)CNC(=O)N1Cc2c(CC)nn(-c3ccccc3)c2-n2cccc2C1c1ccccc1 (stereo not drawn)	-10%	-4%
CC1=C2C(=O)CC(C)CC2=Nc2ccccc2N1 (stereo not drawn)	11%	2%
Cc1nc2cc(NC(=O)c3ccc(C(C)(C)C)cc3)ccc2o1	7.9µM*	4.5µM*
CCCNc1c(NC(=O)c2ccc(OC(C)=O)c(OC)c2)c(=O)oc2ccccc12	33%	5%
N#Cc1cn2ncnc2nc1N	11%	2%
CCOc1ccc(C(=O)NCc2ccc3c(c2)CCN3C(=O)c2ccccc2)cc1	-19%	-10%
C=CCNc1nc2c(c(=O)n(C)c(=O)n2C)n1CCC(C)C	28µM*	16µM*
O=C(CSc1ncnc2nc[nH]c12)Nc1cc(Cl)ccc1Cl	-4%	7%
O=C(c1ccc(N2CCCN(Cc3ccccc3)C2=O)cc1)N1CCN(c2ccccc2)CC1	?	-14%
CC(C)NC(=O)/C(C#N)=C\c1cccc(/C=C(/C#N)C(=O)NC(C)C)c1	28µM*	-34%

Screens from PubChem BioAssay.
